# Experimental data: PMC5540273 (PLoS ONE, 2017)
# Test system: ZAK
# Details: concentration: 1 μM, replicates: in singlicate; n = 1
# 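Further: KINOMEscan kinase panel screen.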
row,SMILES,%Inh
1,COc1cc(Nc2nccc(N3CCC(NC(=O)Nc4cc(C)ccc4C)C3)n2)cc(OC)c1OC (stereo not shown) [GSK1379762],3%
2,COc1ccc(CNC(=O)NC2CCN(c3ccnc(Nc4cc(OC)c(OC)c(OC)c4)n3)C2)cc1 (stereo not shown) [GSK1379748],5%
3,O=S(=O)(c1ccc(-c2ccnc3[nH]ccc23)cc1)N1CCCC1 [GSK846226],0%
4,Cc1cccc(-c2nc(Nc3cccc(C(N)=O)c3)c3ccccc3n2)n1 [GW876019],0%
5,O=C(Nc1n[nH]c2cc(-c3cccc(F)c3F)ccc12)C1CC1 [SB-733894],0%
6,O=C(Nc1ccc2c(c1)OCO2)NC1CCN(c2ccnc(Nc3ccc(F)cc3)n2)C1 (stereo not shown) [GSK1379724],28%
7,COc1ccc2nc(-c3cccc(C)n3)nc(Nc3ccncc3)c2c1 [GSK204919],0%
8,Cc1ccc(-c2cc(-c3c[nH]nc3-c3ccccn3)ccn2)cc1 [GW684088],0%
9,COc1ccccc1CNC(=O)c1cc(C(=O)c2ccccc2C)c[nH]1 [GSK364507],24%
10,O=c1cc(N2CCOCC2)nc2n(Cc3cccc(Cl)c3Cl)ccn12 [GSK2286295],6%
11,CCCc1ccc(S(=O)(=O)NC2CCN(c3ccnc(Nc4ccc(F)cc4)n3)C2)cc1 (stereo not shown) [GSK1379715],67%
12,Cc1cccc(-c2nc(Nc3ccncc3)c3ccccc3n2)n1 [GW855857],4%
13,COc1cc2ncnc(Nc3ccc4nc(-c5ccccc5)[nH]c4c3)c2cc1OC.Cl [GW282450],0%
14,COc1ccccc1-c1ccc2c(NC(=O)C3CC3)n[nH]c2n1 [SB-711239],0%
15,Cl.O=C(Nc1cccc(-c2nn3ncccc3c2-c2ccnc(Nc3cccnc3)n2)c1)c1c(F)cccc1F [GSK312879],28%
16,Nc1nc(-c2nccs2)c(-c2ccnc3ccccc23)s1 [GW693542],39%
17,CN(C)CCN(C)C(=O)c1cc(-c2ccncc2)c(-c2ccc(Cl)c(O)c2)o1.Cl.Cl [SB-710397],41%

row,SMILES,%Inh
1,Nc1ncnc2[nH]c(-c3ccccc3)nc12 [AH5015],33%
2,Cc1ccc(C(=O)Nc2ccc(Nc3ccnc4cc(-c5ccccn5)ccc34)cc2O)cc1.Cl [GW440146],48%
3,Cc1ccc(NC(=O)Nc2cccc(Cl)c2)cc1-c1ccc(C(=O)Nc2ccncc2)cc1 [GSK1398468],68%
4,Fc1cccc(COc2nnc(-c3ccc4c(c3)CCO4)o2)c1,0%
5,COc1cccc(-c2cc(-c3c[nH]nc3-c3ccccn3)ccn2)c1 [GW680338],0%
6,COc1cc2ncn(-c3cc(OCC4CCCO4)c(C(N)=O)s3)c2cc1OC (stereo not shown) [GSK204607],6%
7,CS(=O)(=O)c1ccc(-c2c(-c3ncn[nH]3)sc(N3CCOCC3)c2C#N)cc1,0%
8,Cl.NC(=O)c1cccc(Nc2nccc(Nc3ccc(Oc4cccc(Cl)c4)c(Cl)c3)n2)c1 [GW659008],53%
9,Cc1cccc(-c2cc(Nc3ccncc3)c3ccccc3n2)n1 [GSK223675],82%
10,CC1=C(C(=O)Nc2cc3cn[nH]c3cc2F)C(c2ccc(C(F)(F)F)cc2)CC(=O)N1 (stereo not shown) [GSK429286],9%
11,Cc1nnc(-c2ccc3occ(-c4ccc(S(C)=O)cc4)c3c2)[nH]1 (stereo not shown),8%
12,Cc1c(Cn2ccn3c(=O)cc(N4CCOCC4)nc23)cccc1C(F)(F)F [GSK2289044],8%
13,CC(C)(C)c1ccc(C(=O)Nc2cn3cc(-c4cccnc4)ccc3n2)cc1,19%
14,O=C(Nc1n[nH]c2nc(-c3nccs3)c(Br)cc12)C1CC1 [SB-742251],7%
15,Cc1csc(-c2nc(Nc3ccncc3)c3ccccc3n2)n1 [GW869640],17%
16,C[C@@H]1CCCCN1c1cc(-c2ccc3c(N)n[nH]c3c2)nc(N)n1 [GSK2258759],0%
17,Cc1cc(NCC(c2ccccc2)c2ccccc2)nc(NCc2ccc(C(F)(F)F)cc2)n1 [GW497681],0%
